Compounds with a hit are over-represented: about 4.8% of the library has one in this group of screens.
DAX1 inh-1: DAX1 (NR0B1) inhibitors on StAR promoter, primary screen, cell-based, luminescence, SF-1 (NR5A1), full-length DAX-1; inhibition, % at 6.8 µM; AID 652010, 2013; 370,000 tested, 1.1% active; HEK293T StAR-luciferase reporter, SF-1/DAX-1 repression relief;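 active means inhibition above the mean over all tested compounds plus 3 SD, cut at about 3.6% in these data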;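 further: 0% = DAX-1 cells with DMSO and 100% = cells lacking DAX-1 with DMSO; higher inhibition means more luminescence from relief of DAX-1 repression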
Rev-erbA mod: modulators of Rev-erb alpha DNA binding, primary screen, biochemical, FITC-DNA, fluorescence polarization, uHTS. Nuclear receptor subfamily 1 group D member 1 (Homo sapiens), P20393. Rev-erbα–FITC-DNA binding, 90 min. 370,000 tested, 0.79% active. activity, % at 10 µM;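 active means activity above about 14%, limit read from the data; passing the limit was not always enough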;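 further: 0% = DMSO wells with 35 nM protein and 100% = DMSO wells with 750 nM protein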
hcDAF12 agonist: H. contortus DAF-12 nuclear receptor activators, primary screen, cell-based, luminescence, HEK293, lit1-tk-luc reporter. HEK293 hcDAF-12 lit1-tk-luc reporter; 0% DMSO, 100% Δ7-dafachronic acid. activation, % at 6.8 µM. 370,000 tested, 1.4% active;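 active means activation above the mean of all tested compounds plus 3 SD, cut at about 5.5% in these data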;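 further: 100% = response to 3 µM Δ7-dafachronic acid high control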
hgDAF12 agonist: H. glycines DAF-12 receptor agonists, primary screen, cell-based, luminescence, HEK293, GAL4 fusion, UAS-luciferase. 370,000 tested, 1.8% active. activation, % at 6.8 µM. AID 687014, 2013. Nuclear hormone receptor DAF-12 (Heterodera glycines), GAL4 fusion. HEK293 GAL4-hgDAF12 UAS-luciferase reporter, agonist luminescence; normalized to butyrate control;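 active means activation above a cutoff set at the mean of all screened compounds plus 3 SD, cut at about 10% in these data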;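 further: 0% = DMSO wells and 100% = sodium butyrate wells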
DAX1 inh-2: DAX1 (NR0B1) inhibitors, primary screen, cell-based, HEK293, Gal4-DAX1, luciferase luminescence. inhibition, % at 6.75 µM. HEK293 Gal4-DAX1 luciferase reporter. 340,000 tested, 0.99% active. Nuclear receptor subfamily 0 group B member 1 (Homo sapiens), P51843. AID 504766, 2011;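 active means inhibition above the mean over all tested compounds plus 3 SD, cut at about 4.2% in these data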;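 further: 0% = DAX1-transfected cells with DMSO and 100% = empty-vector control cells with DMSO; inhibition shows as a rise in luminescence from relieved DAX1 repression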
Target sequence (P51843 207-470 limits assumed): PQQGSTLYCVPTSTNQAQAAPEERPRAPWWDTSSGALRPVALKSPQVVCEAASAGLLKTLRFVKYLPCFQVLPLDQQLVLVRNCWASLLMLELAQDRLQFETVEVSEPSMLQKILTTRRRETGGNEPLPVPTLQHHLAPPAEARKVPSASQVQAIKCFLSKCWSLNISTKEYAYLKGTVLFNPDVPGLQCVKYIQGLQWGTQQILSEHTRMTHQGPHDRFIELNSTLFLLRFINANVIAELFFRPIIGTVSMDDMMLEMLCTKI
ssDAF12 agonist: S. stercoralis DAF-12 nuclear receptor activators, primary screen, cell-based, luminescence, HEK293, GRIP1 co-expression, lit1-tk-luc | HEK293 ssDAF-12/GRIP1 lit1-tk-luc reporter; % of 3 µM dafachronic acid response | 370,000 tested, 1% active | Nuclear hormone receptor DAF-12 (Strongyloides stercoralis) | activation, % at 6.8 µM | AID 652126, 2013;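 active means activation above the mean over all tested compounds plus 3 SD, cut at about 0.9% in these data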;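 further: 0% = DMSO-only wells and 100% = 3 µM delta7-dafachronic acid wells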
Rev-erbA confirm: modulators of Rev-erb alpha DNA binding, confirmation, biochemical, FITC-DNA, fluorescence polarization, single point; 3,000 tested, 61% active; shares compounds with Rev-erbA mod; activation, % at 25 µM; 90 min;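 active means activation at or above a set limit, or at least 3 SD above the negative control mean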;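 further: 0% = 35 nM protein with DMSO and 100% = 750 nM protein high control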
RORg DNA counter: modulation of RORgamma DNA binding, dose response, counter-screen for Rev-erb alpha modulator project, biochemical, fluorescence polarization, FITC-DNA; shares compounds with Rev-erbA mod; purified RORgamma protein-FITC-DNA binding; IC50, µM; 910 tested, 8% active; AID 1259320, 2017;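 active means Compounds whose fitted half-maximal concentration for disrupting protein-DNA binding is below 10 micromolar; the record names Rev-erb in its text, so the target is in doubt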
The depositor's hits bear a star; i = inactive; . = no result given; + = active, no number.

SMILES | DAX1 inh-1 | Rev-erbA mod | hcDAF12 agonist | hgDAF12 agonist | DAX1 inh-2 | ssDAF12 agonist | Rev-erbA confirm | others
Cc1[nH]c(=O)c(C(=O)c2ccccc2O)cc1C(=O)O | 0 | -3 | -2 | 0 | 0 | -1 | .
Cc1ccc(NC(=O)C2CCN(c3nnc(-n4cccc4)s3)CC2)cc1C | 0 | 4 | -1 | 2 | . | 0 | .
COc1ccc(C(=O)N2CCCC(CCC(=O)NCc3ccc(F)c(F)c3)C2)o1 (stereo not drawn) | 1 | 15* | 0 | 4 | 0 | 0 | -2
COC(=O)[C@]1(C#N)CC(=O)N(Cc2ccc(Cl)cc2)[C@@H]1c1ccc(OC)cc1 | 1 | -1 | -1 | 2 | . | -1 | .
CCOC(=O)c1nn(-c2ccccc2)c(=O)cc1OCC(=O)Nc1cc(C)ccc1OC | 0 | 48* | 1 | -2 | 1 | -1 | 13
Cc1ccc2nc(CCCc3nc4ccc(C)cc4[nH]3)[nH]c2c1 | -1 | -3 | -2 | -4 | 0 | -1 | .
CCOC(=O)[C@]12CCCC=C1N(Cc1ccc(OC)cc1)C(=O)[C@@H]2CC(=O)NCCCCc1ccccc1 | -1 | 2 | -4 | -2 | . | -2 | .
CC(=O)c1ccccc1NC(=O)c1cc(S(=O)(=O)N2CCOCC2)ccc1N1CCCC1 | 1 | 144* | 1 | 1 | -1 | -1 | 145* | RORg DNA counter=>40
CCCn1c(=O)c(C(=O)Nc2ccccc2)c(O)c2ccccc21 | 1 | 7 | 5 | 4 | 0 | 0 | .
CC(C)(C)NC(=O)c1cc2c(ccc3ccccc32)oc1=O | 0 | 37* | -1 | 1 | 0 | -2 | 25*
COc1ncnc2c1cnn2-c1ccccc1 | 0 | . | -1 | 2 | 1 | -1 | .
Cc1cc(C)n(-c2nc3ccccc3c3nc(C)nn23)n1 | 0 | 5 | -2 | -2 | 1 | -1 | .
C#CCn1c(=NC(=O)c2ccc(Br)s2)sc2cccc(OC)c21 | 0 | 27* | 1 | 4 | 1 | 0 | 43* | RORg DNA counter=i
CCOC(=O)C1Nc2ccc(C(F)(F)F)cc2C2c3ccccc3CC12 (stereo not drawn) | 0 | 36* | 2 | -2 | 0 | 0 | 14
Cc1ccc(-c2nnc(-n3ncc(C#N)c3N)c3ccccc23)cc1C | 0 | 33* | 3 | 0 | 1 | -1 | 27*
COC(=O)c1cc(C)nc2c1c(C)nn2-c1ccccc1 | -2 | 0 | 0 | 1 | 1 | -1 | .
O=C(CCc1nc2sc3c(c2c(=O)[nH]1)CCCC3)Nc1cccc(Cl)c1 | 1 | 30* | 0 | 1 | -1 | -1 | 21*
CC(=O)c1ccc(NC(=O)C(C)Sc2ccccn2)cc1 (stereo not drawn) | 4 | 0 | 4 | 5 | 1 | -1 | .
O=S(=O)(c1ccccc1)N1CCN(Cc2ccccc2)c2ccccc21 | -1 | 25* | -1 | 3 | -1 | -1 | 17*
CCOc1ccc(CCNC(=O)c2cc(-c3ccccc3)c(N3CCOCC3)s2)cc1 | 0 | 91* | 1 | 2 | -2 | -2 | 80* | RORg DNA counter=>40
COC(=O)c1sc(NC(=S)NC(=O)c2ccccc2F)nc1C | 1 | 43* | 1 | 4 | 1 | 0 | 0
Cc1ccc(-c2c(C#N)c(N)n(-c3ccc(Cl)cc3)c(=O)c2C#N)cc1 | 0 | 38* | 0 | 0 | . | -2 | 29* | RORg DNA counter=>40
CCCCOCCOCCOCc1cc2c(cc1CCC)OCO2 | . | -3 | . | . | . | . | .
Cc1cc(OC(C)C(=O)NCc2cccnc2)c2c(C)c(Cc3ccccc3)c(=O)oc2c1 (stereo not drawn) | 0 | 107* | 1 | 1 | 0 | -1 | 104* | RORg DNA counter=>40
O=C(O)c1ccccc1C(c1ccccc1)c1ccccc1O (stereo not drawn) | -2 | 54* | -2 | 2 | 0 | -1 | 45* | RORg DNA counter=>40
SMILES | DAX1 inh-1 | Rev-erbA mod | hcDAF12 agonist | hgDAF12 agonist | DAX1 inh-2 | ssDAF12 agonist | Rev-erbA confirm | others
COC(=O)Cc1nnn2c1[C@@H](C)[C@@H](c1ccccc1Br)O[C@@H](C)C2 | -1 | -4 | -1 | 1 | . | -1 | .
O=[N+]([O-])c1cccc(-c2nc(-c3cccs3)c(-c3cccs3)[nH]2)c1 | -2 | 29* | -3 | -3 | 0 | -1 | 25*
C[C@H]1[C@@H](N(C)Cc2cccs2)CC[C@@]23CCCN2C(=O)CCC[C@@H]13 | . | -1 | 0 | 7 | . | -1 | .
COc1cc(-c2cc(C(=O)Nc3cccc(S(=O)(=O)N(C)C)c3)c3ccccc3n2)cc(OC)c1OC | 0 | 15* | -1 | 1 | -1 | -1 | -9
Cc1ccc(CN2CCCCC(NC(=O)Cc3cccs3)C2=O)cc1 (stereo not drawn) | 0 | -3 | -1 | -4 | . | -1 | .
COc1cc(NC(=O)c2cc(S(=O)(=O)N3CCCCC3)ccc2N2CCOCC2)cc(OC)c1 | 1 | 22* | -1 | 2 | 1 | -2 | -6
COc1ccc(C2CC(=O)C(c3ccccc3OC)=CN2Cc2ccccc2)cc1 (stereo not drawn) | -2 | -3 | -3 | 3 | . | -1 | .
N#Cc1ccc(Cn2nnc(-c3ccc(N4CCOCC4)cc3)n2)cc1 | 0 | 5 | 2 | 0 | . | -2 | .
O=C(CSc1nnc(-c2cccs2)o1)N1CCOCC1 | 0 | 5 | -1 | 0 | -1 | -1 | .
CCCCNC(=O)C[C@H]1C[C@@]2(C(=O)OC)C(=C[C@H](C(C)(C)C)O[C@@H]2C)N(CCc2ccc(OC)c(OC)c2)C1=O | 0 | -4 | -1 | -1 | . | -1 | .
O=C(CSc1nnc(-c2cccs2)n1-c1ccccc1)N1CCCc2ccccc21 | -2 | 110* | 1 | 0 | -1 | -2 | 101* | RORg DNA counter=i
O=C(Nc1ccccc1F)c1cccc(C(=O)Nc2ccccc2F)c1 | 0 | 41* | -1 | -1 | -1 | -1 | -3
